# PubChem BioAssay (NCATS)
# Inconclusive results are not listed. Active and inactive are the calls of the source. Unless noted, calls follow the shape of the dose curve; as a rule, active = well fitted inhibition curve with a large enough effect; inconclusive = small, poorly fitted or top-dose-only effect; inactive = flat fitted curve, though single readings scatter.
# Legend:
# [1] = AP1 Signaling Pathway (AID 357; active = well fitted curve in either direction with a large enough effect, not every such curve was filed as active;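 also: ME-180 reporter cells stimulated with EGF at its EC50 level; % is scaled to controls: 0 for no effect and ±100 for the full control effect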)
# Procedure, shortened: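 Modulation of EGF-driven AP-1 transcription was assessed with a beta-lactamase reporter in ME-180 cells. Compound and EC50 EGF were co-incubated 5 hours at 37 °C before 2.5-hour CCF4 loading at room temperature and dual-emission reading.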
# [2] = NFAT Signaling Pathway (AID 444; active = well fitted curve in either direction with a large enough effect, not every such curve was filed as active;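 also: carbachol stimulus at about its EC50 of 1 µM final; % is scaled to controls: 0 for no effect and ±100 for the full control effect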); conditions: Jurkat NFAT-bla M1, carbachol, beta-lactamase ratio, 5 h; at 17.2 µM (top of the series) unless noted
# Procedure, shortened: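 Read-out: CCF4 FRET ratio (460 nm/530 nm) after 1 h RT dye loading, used for %activity and AC50 from titration series. Cells: Jurkat NFAT-β-lactamase/M1 line, treated with compound plus 1 uM carbachol for 5 h, 37 °C.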
# [3] = Stat Signaling Pathway (AID 446; active = well fitted curve in either direction with a large enough effect, not every such curve was filed as active;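 also: ME-180 cervical cancer cells given 40 pM IL-6 alongside compound; SIE-controlled beta-lactamase reporter measured as 460/530 nm FRET emission ratio; % is scaled to controls: 0 for no effect and ±100 for the full control effect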)
# Procedure, shortened: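 Reporter line: ME-180 cervical carcinoma, SIE-beta-lactamase. Treatment: compound with 40 pM IL-6, 5 hrs, 37 C, in low-serum OPTI-MEM with 10 mM HEPES pH 7.3. Detection: 460/530 nm fluorescence.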
# [4] = biological target: Glucocorticoid receptor (Homo sapiens) (UniProt P04150); assay: GR-GFP Redistribution (AID 450;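 active = compounds whose dose series gives a full or clear partial fitted curve of increased nuclear translocation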; also: potency is read from the fitted curve at half-maximal effect); conditions: U2OS GR-GFP nuclear translocation, laser cytometry, 2 h
# [5] = biological target: Glucocorticoid receptor (Homo sapiens) (UniProt P04150); assay: GR-EFC Redistribution (AID 451; calls by dose curve; also: potency is read from the fitted curve at half-maximal effect); conditions: CHO-K1 GR-EFC translocation, beta-gal luminescence, 2 h
# Procedure, shortened: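 Translocation of GR-ED fusion to nuclear EA restores b-gal, read by luminescence after 1 h room-temperature detection. Engineered CHO-K1 biosensor cells, 1,000/well, exposed 2 h at 37 C to titrations up to 46 uM final.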
# [6] = biological target: Mitogen-activated protein kinase 10 (Mus musculus) (UniProt Q61831); assay: JNK3 AlphaScreen Assay (AID 530; active = well fitted curve in either direction with a large enough effect, not every such curve was filed as active;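 also: kinase came from lysate of stimulated human HepG2 cells; signal reports phosphorylation of biotinylated GST-cJun 1-79 at Ser73 with 10 µM ATP; % is scaled to controls: 0 for no effect and ±100 for the full control effect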)
# Procedure, shortened: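 Compound titrations were preincubated 15 minutes at room temperature with substrate, antibody and pre-activated JNK3-containing HepG2 lysate. Reactions were started with 10 uM ATP and stopped with EDTA-containing bead buffer for AlphaScreen detection.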
# [7] = biological target: 3',5'-cyclic-AMP phosphodiesterase 4B (Homo sapiens) (UniProt Q07343); assay: qHTS Assay for Inhibitors of PDE-IV (AID 607; active = well fitted activation curve with a large enough effect in the main read-out, with a control signal flat, not every such curve was filed as active; also: % of control where 0% means no effect)
# Procedure, shortened: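 Cell-based read-out of cAMP via a modified cyclic nucleotide-gated channel and membrane potential dye (535/590 nm) in HEK293 cells expressing PDE4 endogenously. Compounds tested up to 22.9 uM final; 100 uM RO 20-1724 reference.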
# [8] = qHTS Assay for Lipid Storage Modulators (AID 1519; calls by dose curve); conditions: Drosophila S3 cells, BODIPY lipid droplet/cell ratio, laser cytometry, cells loaded with oleic acid; for activity change, negative = inhibition: at 25.7 µM (top of the series)
# Procedure, shortened: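 Cells seeded at 5,000 per well were treated with compounds over a concentration series and loaded with oleic acid (400 uM, as added). Lipid droplet fluorescence (488 nm excitation, 500-530 nm channel) was read by laser-scanning cytometry and normalized to 20 uM Triacsin C.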
# [9] = biological target: Ubiquitin carboxyl-terminal hydrolase 1 (Homo sapiens) (UniProt O94782); assay: Inhibitors of USP1/UAF1: Pilot qHTS (AID 504865);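 also: rhodamine fluorescence freed from ubiquitin-rhodamine substrate followed over time; top concentration of the series differs between compounds; % is scaled to controls: 0 for no effect and ±100 for the full control effect; nearly all actives have a fitted effect of over 35% in size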
# Procedure, shortened: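 USP1/UAF1 complex at 1 nM preincubated 15 min at room temperature with compound, then Ub-Rho substrate added at 150 nM final. Fluorescence (480/540 nm) read kinetically in 50 mM HEPES pH 7.8, 0.5 mM EDTA, 1 mM TCEP, 0.1 mg/ml BSA, 0.01% Tween-20.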
# [10] = biological target: Luciferin 4-monooxygenase (Photinus pyralis) (UniProt P08659); assay: Biochemical firefly luciferase enzyme assay for NPC (AID 624030);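 also: purified P. pyralis luciferase at 10 nM with luciferin and ATP substrate; 0% = DMSO and -100% = full luciferase inhibition by PTC124 control; nearly all actives have a fitted effect of over 70% in size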
# Procedure, shortened: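 Direct inhibition of firefly luciferase enzyme (10 nM final, 50 mM Tris Acetate) assessed by luminescence within 5 minutes. Percent activity scaled between DMSO and PTC124 positive control, with concentration-effect curves classified by fit quality and response.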
# [11] = qHTS profiling for inhibitors of Plasmodium falciparum proliferation (AID 504749); also: potency is read from the fitted curve at half-maximal effect;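 as to activity, negative = inhibition: 0% = DMSO vehicle and full inhibition = artemisinin control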; as to all read-outs here: nearly all actives have a fitted effect of over 60% in size; conditions: P. falciparum in erythrocytes, SYBR Green DNA, 72 h; for activity, negative = inhibition: at 28.7 µM (top of the series)
# Procedure, shortened: (§1)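 Infected RBCs, 0.3% parasitemia/2.5% Hct final; cpd 72 h, 37 C, 5% CO2; lysis buffer with saponin/triton/SYBR Green I, o/n RT dark; FI 485/535; norm. to artemisinin (0.29 uM) and DMSO.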
# C2A = assay: as above; conditions: P. falciparum in erythrocytes, SYBR Green DNA, 72 h; series mostly up to 12.8 µM
# Procedure, shortened: as §1
# CP238 = assay: as above; conditions: P. falciparum in erythrocytes, SYBR Green DNA, 72 h; series mostly up to 12.8 µM
# Procedure, shortened: as §1
# CP256 = assay: as above; conditions: P. falciparum in erythrocytes, SYBR Green DNA, 72 h; series mostly up to 12.8 µM
# Procedure, shortened: as §1
# FAB9 = assay: as above; conditions: P. falciparum in erythrocytes, SYBR Green DNA, 72 h; series mostly up to 12.8 µM
# Procedure, shortened: as §1
# JCK = assay: as above; conditions: P. falciparum in erythrocytes, SYBR Green DNA, 72 h; series mostly up to 12.8 µM
# Procedure, shortened: as §1
# PC49 = assay: as above; conditions: P. falciparum in erythrocytes, SYBR Green DNA, 72 h; series mostly up to 12.8 µM
# Procedure, shortened: as §1
# SC27B = assay: as above; conditions: P. falciparum in erythrocytes, SYBR Green DNA, 72 h; series mostly up to 12.8 µM
# Procedure, shortened: as §1
# W2 = assay: as above; conditions: P. falciparum in erythrocytes, SYBR Green DNA, 72 h; series mostly up to 12.8 µM
# Procedure, shortened: as §1
# [12] = biological target: Cytochrome P450 1A2 (Homo sapiens) (UniProt P05177); assay: p450-cyp1a2 (AID 410; calls by dose curve; also: potency is read from the fitted curve at half-maximal effect;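 as to activity change, negative = inhibition: -100% = full effect of reference inhibitor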)
# Procedure, shortened: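 20nM CYP1A2 with 100uM Luciferin-ME (at Km) in 100mM KPO4; compound preincubated 10 min, NADPH regeneration added, 60 min at room temperature. Luciferin quantified by luminescence after detection reagent; normalized to 57 uM furafylline.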
# [13] = measured here: cell count channel max response
# [14] = measured here: lipid channel max response
# Glucocorticoid receptor (Homo sapiens), sequence (P04150 whole entry, looked up, the tested form may be a part): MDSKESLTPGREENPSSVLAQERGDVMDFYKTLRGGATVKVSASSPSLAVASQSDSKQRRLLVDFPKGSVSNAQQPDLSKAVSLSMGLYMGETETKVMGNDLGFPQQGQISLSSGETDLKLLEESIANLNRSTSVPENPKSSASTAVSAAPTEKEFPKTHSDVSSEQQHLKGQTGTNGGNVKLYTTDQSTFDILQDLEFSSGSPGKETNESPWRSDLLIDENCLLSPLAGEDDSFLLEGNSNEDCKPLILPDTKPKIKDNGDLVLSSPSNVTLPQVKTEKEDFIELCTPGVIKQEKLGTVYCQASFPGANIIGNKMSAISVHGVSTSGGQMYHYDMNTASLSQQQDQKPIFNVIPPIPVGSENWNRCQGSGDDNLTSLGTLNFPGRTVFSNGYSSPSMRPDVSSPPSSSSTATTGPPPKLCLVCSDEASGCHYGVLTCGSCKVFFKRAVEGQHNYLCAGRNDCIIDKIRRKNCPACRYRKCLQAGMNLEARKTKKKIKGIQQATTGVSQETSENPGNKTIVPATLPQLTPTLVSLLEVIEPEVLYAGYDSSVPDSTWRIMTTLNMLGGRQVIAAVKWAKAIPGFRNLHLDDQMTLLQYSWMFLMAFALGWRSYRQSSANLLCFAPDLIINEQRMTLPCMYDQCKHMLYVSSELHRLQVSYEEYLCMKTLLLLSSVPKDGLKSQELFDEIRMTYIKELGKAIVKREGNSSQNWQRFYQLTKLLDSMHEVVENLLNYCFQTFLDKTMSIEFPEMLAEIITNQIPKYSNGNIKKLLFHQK
# Cytochrome P450 1A2 (Homo sapiens), sequence (P05177 whole entry, looked up): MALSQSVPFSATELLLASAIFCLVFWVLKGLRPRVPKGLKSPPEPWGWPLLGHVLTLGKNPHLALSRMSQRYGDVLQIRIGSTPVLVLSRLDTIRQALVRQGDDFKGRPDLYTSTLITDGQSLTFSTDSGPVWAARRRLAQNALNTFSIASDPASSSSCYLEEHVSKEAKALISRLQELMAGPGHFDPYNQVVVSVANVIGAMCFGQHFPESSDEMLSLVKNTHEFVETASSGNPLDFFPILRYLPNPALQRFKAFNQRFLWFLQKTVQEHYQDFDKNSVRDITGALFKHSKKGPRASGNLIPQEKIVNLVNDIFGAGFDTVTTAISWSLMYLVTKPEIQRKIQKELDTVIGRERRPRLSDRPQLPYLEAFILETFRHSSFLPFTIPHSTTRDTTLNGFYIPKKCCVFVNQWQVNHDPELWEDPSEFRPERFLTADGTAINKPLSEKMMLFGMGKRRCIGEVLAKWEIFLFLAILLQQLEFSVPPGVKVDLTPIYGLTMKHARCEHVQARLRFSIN
# Ubiquitin carboxyl-terminal hydrolase 1 (Homo sapiens), sequence (O94782 whole entry, looked up): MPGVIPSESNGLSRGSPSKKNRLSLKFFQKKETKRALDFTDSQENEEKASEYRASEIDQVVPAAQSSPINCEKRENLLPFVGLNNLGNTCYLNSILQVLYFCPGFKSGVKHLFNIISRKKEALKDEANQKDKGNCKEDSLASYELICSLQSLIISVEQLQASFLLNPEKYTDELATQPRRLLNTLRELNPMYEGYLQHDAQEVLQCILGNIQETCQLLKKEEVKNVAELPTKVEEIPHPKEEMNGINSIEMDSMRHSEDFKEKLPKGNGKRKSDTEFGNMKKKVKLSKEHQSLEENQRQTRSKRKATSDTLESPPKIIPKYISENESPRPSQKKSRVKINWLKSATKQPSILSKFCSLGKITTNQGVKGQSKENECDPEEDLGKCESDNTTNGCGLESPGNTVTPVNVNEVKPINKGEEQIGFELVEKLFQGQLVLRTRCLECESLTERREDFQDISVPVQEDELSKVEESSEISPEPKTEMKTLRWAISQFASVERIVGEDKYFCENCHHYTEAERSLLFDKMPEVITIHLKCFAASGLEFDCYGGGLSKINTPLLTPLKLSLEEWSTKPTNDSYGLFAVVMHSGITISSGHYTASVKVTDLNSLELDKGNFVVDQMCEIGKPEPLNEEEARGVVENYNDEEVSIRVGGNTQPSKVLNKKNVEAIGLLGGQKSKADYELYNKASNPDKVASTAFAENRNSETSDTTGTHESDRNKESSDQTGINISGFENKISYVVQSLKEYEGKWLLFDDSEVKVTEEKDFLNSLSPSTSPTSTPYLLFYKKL
# 3',5'-cyclic-AMP phosphodiesterase 4B (Homo sapiens), sequence (Q07343 whole entry, looked up): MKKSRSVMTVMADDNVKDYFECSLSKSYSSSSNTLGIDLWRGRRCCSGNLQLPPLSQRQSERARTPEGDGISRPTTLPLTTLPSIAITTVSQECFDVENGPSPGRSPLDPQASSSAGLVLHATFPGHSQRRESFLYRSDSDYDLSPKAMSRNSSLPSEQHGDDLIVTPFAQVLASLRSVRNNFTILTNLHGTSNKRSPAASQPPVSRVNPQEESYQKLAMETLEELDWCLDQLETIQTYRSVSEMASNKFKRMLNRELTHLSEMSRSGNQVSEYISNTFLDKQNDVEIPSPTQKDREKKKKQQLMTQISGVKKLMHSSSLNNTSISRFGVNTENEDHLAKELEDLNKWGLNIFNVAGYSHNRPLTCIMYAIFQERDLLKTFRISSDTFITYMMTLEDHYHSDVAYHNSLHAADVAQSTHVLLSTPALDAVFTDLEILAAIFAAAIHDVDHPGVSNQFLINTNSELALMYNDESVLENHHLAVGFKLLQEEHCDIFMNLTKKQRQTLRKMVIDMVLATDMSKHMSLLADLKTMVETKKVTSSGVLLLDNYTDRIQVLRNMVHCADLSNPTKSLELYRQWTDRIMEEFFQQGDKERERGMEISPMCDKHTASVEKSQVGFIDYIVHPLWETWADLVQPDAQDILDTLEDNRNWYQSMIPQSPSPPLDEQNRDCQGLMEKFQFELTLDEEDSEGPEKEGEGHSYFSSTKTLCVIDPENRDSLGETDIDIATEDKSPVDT
# Luciferin 4-monooxygenase (Photinus pyralis), sequence (P08659 whole entry, looked up): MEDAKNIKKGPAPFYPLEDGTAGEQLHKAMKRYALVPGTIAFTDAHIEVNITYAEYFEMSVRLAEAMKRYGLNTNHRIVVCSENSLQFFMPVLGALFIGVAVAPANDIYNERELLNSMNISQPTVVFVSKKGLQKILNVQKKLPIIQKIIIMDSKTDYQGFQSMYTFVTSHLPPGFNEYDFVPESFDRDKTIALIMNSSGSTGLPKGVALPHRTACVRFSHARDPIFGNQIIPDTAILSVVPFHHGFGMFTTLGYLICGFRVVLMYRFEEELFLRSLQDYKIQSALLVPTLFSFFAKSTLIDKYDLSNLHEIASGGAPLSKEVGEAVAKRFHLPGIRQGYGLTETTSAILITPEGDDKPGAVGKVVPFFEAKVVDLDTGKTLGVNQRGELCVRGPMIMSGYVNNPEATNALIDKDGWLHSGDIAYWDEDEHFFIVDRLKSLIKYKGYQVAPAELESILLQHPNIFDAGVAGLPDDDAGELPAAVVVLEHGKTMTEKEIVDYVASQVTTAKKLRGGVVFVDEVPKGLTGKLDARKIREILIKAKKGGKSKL
smiles,measurement,setting,value
C[C@@H](C(=O)O)c1ccc(N2Cc3ccccc3C2=O)cc1,outcome,[1],inactive
same,"activity change, negative = inhibition",[2],11.8% (inactive)
same,outcome,[3],inactive
same,Potency,[4],> 20.6 µM (inactive)
same,Potency,[5],> 20.6 µM (inactive)
same,Potency,[6],inactive
same,outcome,[7],inactive
same,"activity change, negative = inhibition",[8],-0.476% (inactive)
same,max response,[8]; [13],-8.47%
same,max response,[8]; [14],-10.4%
same,Potency,[9],inactive
CCN[C@@H]1C[C@H](N)[C@H](O[C@H]2OC(CN)=CC[C@H]2N)[C@@H](O)[C@H]1O[C@H]1OC[C@@](C)(O)[C@@H](NC)[C@@H]1O,outcome,[1],inactive
same,"activity change, negative = inhibition",[2],-14.4% (inactive)
same,outcome,[3],inactive
same,Potency,[6],inactive
same,outcome,[7],inactive
same,"activity change, negative = inhibition",[8],-1.78% (inactive)
same,max response,[8]; [13],-6.32%
same,max response,[8]; [14],-1.8%
same,Potency,[10],inactive
same,"activity, negative = inhibition",[11]; parasite line A,6.1% (inactive)
same,"activity, negative = inhibition",[11]; parasite line B,14.9% (inactive)
same,Potency,C2A,inactive
same,Potency,CP238,inactive
same,Potency,CP256,inactive
same,Potency,FAB9,inactive
same,Potency,JCK,inactive
same,Potency,PC49,inactive
same,Potency,SC27B,inactive
same,Potency,W2,inactive
O=C(N/N=C\c1ccc([N+](=O)[O-])o1)c1ccc(O)cc1,Potency,[11]; parasite line A,1.41 µM (active)
same,Potency,[11]; parasite line B,2.82 µM (active)
CC[C@@H]1OC(=O)[C@H](C)[C@H](O[C@@H]2C[C@](C)(OC)[C@H](O)[C@H](C)O2)[C@H](C)[C@H](O[C@@H]2O[C@@H](C)C[C@@H](N(C)C)[C@@H]2O)[C@](C)(O)C[C@H](C)C(=O)[C@H](C)[C@H](O)[C@]1(C)O,Potency,[12],inactive
same,"activity change, negative = inhibition",[2],0.792% (inactive)
same,outcome,[3],inactive
same,Potency,[6],inactive
same,outcome,[7],inactive
same,"activity change, negative = inhibition",[8],-1.3% (inactive)
same,max response,[8]; [13],9.04%
same,max response,[8]; [14],8.95%
O=C1C=CC(=O)c2c1ccc1c2ccc2ccccc21,Potency,[12],0.794 µM (active)
same,"activity change, negative = inhibition",[2],-25.7% (active)
same,Potency,[4],> 20.6 µM (inactive)
same,Potency,[5],> 20.6 µM (inactive)
same,Potency,[6],inactive
same,outcome,[7],inactive
same,"activity change, negative = inhibition",[8],-0.997% (inactive)
same,max response,[8]; [13],-0.715%
same,max response,[8]; [14],-3.16%
Clc1ccc([C@H](Cn2ccnc2)OCc2csc3c(Cl)cccc23)c(Cl)c1,Potency,[12],6.31 µM (active)
same,outcome,[3],inactive
same,Potency,[4],> 20.6 µM (inactive)
same,Potency,[5],> 20.6 µM (inactive)
same,Potency,[6],inactive
same,"activity change, negative = inhibition",[8],0.1% (inactive)
same,max response,[8]; [13],-11.9%
same,max response,[8]; [14],-11.7%
same,Potency,[9],inactive
same,Potency,[10],inactive
same,Potency,[11]; parasite line B,3.55 µM (active)
same,Potency,SC27B,4.47 µM (active)
same,Potency,W2,2.28 µM (active)
COc1c2c(nc3ccccc13)O[C@H]([C@@](C)(O)CO)C2,Potency,[12],12.6 µM (active)
same,"activity change, negative = inhibition",[2],-17.9% (inactive)
same,Potency,[5],> 20.6 µM (inactive)
same,Potency,[6],inactive
same,outcome,[7],inactive
same,"activity change, negative = inhibition",[8],1.14% (inactive)
same,max response,[8]; [13],-17.8%
same,max response,[8]; [14],-15.2%
same,Potency,[9],inactive
C[C@@]12CC3CC(N)(C1)C[C@@](C)(C3)C2,Potency,[12],inactive
same,"activity change, negative = inhibition",[2],-7.73% (inactive)
same,outcome,[3],inactive
same,Potency,[4],> 20.6 µM (inactive)
same,Potency,[6],inactive
same,outcome,[7],inactive
same,"activity change, negative = inhibition",[8],-4.9% (inactive)
same,max response,[8]; [13],-3.32%
same,max response,[8]; [14],-3.78%
same,Potency,[9],inactive
